From PubChem BioAssay (Tox21)
Values without a mark were called inactive. Inconclusive results are not listed. Where a call stands in place of a potency, no number is given. The source made the active and inactive calls. Unless noted, calls follow the shape of the full dose curve.

How the values were obtained:
[1] = Nuclear factor erythroid 2-related factor 2/antioxidant responsive element (Nrf2/ARE) small molecule agonists: qHTS cell viability counter screen in human keratinocytes (AID 1919968; active = well fitted curve in the direction sought with a large enough effect in the repeat runs; an effect the other way counts as inactive or inconclusive; also: nearly all actives have a fitted effect of over 55% in size; also: potency is read from the fitted curve at half-maximal effect)
Outline: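 In human HaCaT keratinocytes stably expressing an ARE-driven luciferase, compound exposure lasted 23 h at 37 C under 5% CO2. Viable cells are quantified with a protease-based fluorogenic reagent (CellTiter-Fluor) read 1 h after addition.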

[2] = molecular target: Gonadotropin-releasing hormone receptor (Homo sapiens) (UniProt P30968); test: Human gonadotropin-releasing hormone receptor (GnRHR) small molecule agonists, calcium flux assay in GnRHR-HEK293 cells (AID 1920063); also: nearly all actives have a fitted effect of over 35% in size
Outline: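 Intracellular calcium rise is the read-out: engineered human GnRHR HEK293 cells, dye-loaded, are exposed to DMSO-dissolved compounds and fluorescence at Ex/Em 480/540 is tracked for 3 min.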

[3] = molecular target: KiSS-1 receptor (Homo sapiens) (UniProt Q969F8); test: Human kisspeptin (KISS1R) small molecule agonists, calcium flux assay in KISS1R-HEK293 cells (AID 1920064; active = well fitted curve in the direction sought with a large enough effect in the repeat runs; an effect the other way counts as inactive or inconclusive)
Outline: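 Concentration-response testing used 15 concentrations in triplicate on human KISS1R-expressing HEK293 cells. Calcium-dependent fluorescence (Ex/Em 480/540) was followed kinetically for 3 min after compound transfer.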

[4] = G protein-coupled receptor (GPCR) small molecule agonists, calcium flux assay: HEK293 wild type cell line counter screen (AID 1920065)
Outline: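 Fluorescence intensity signals activation. After overnight (18 h) culture and a 1 h calcium dye load at 37 C, compounds are added by pin tool and the plate read at 480/540 nm for 3 min in 1 s steps.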

[5] = p53 small molecule agonists, cell-based qHTS assay with human liver microsomes (AID 1963577)
Outline: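 Cells carrying a p53-responsive bla reporter were rested 5 h (37 C, 5% CO2) before compound transfer. Human liver microsomes plus NADPH, 0.5 mg/mL final apiece, supplied metabolism during the 16 h 37 C exposure.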

[6] = p53 small molecule agonists, cell-based qHTS assay with human liver microsomes: qHTS cell viability counter screen (AID 1963579); also: nearly all actives have a fitted effect of over 45% in size
Outline: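 Seed p53RE-bla cells at 4,000 per well; incubate 5 h at 37 C; add compound, human liver microsomes and NADPH; incubate 16 h at 37 C; add CellTiter-Glo; after 30 min at room temperature, read luminescence.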

[7] = p53 small molecule agonists, cell-based qHTS assay with rat liver microsomes: qHTS cell viability counter screen (AID 1963580); also: nearly all actives have a fitted effect of over 45% in size
Outline: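 Cytotoxicity counter screen: intracellular ATP measured by CellTiter-Glo luminescence in the same wells as the beta-lactamase reporter read, on HCT-116 p53RE-bla cells exposed 16 h at 37 C to compounds with rat liver microsomes and NADPH, each 0.5 mg/mL final.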

[8] = p53 small molecule agonists, cell-based qHTS assay: qHTS cell viability counter screen (AID 1963581); also: nearly all actives have a fitted effect of over 45% in size
Outline: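 Luminescence from CellTiter-Glo, reflecting ATP content, serves as the cytotoxicity measure; it is taken after the 2 h reporter substrate step in HCT-116 p53RE-bla cells dosed for 16 h at 37 C.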

[9] = p53 small molecule agonists, cell-based qHTS assay (AID 1963582; active = well fitted activation curve with a large enough effect in the signal ratio in the repeat runs, not every such curve was filed as active; the % refers to the signal ratio)
Outline: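 After plating, p53RE-bla cells sat 5 h in the incubator; compounds or DMSO vehicle were pinned in; a 16 h incubation at 37 C followed; FRET substrate was added and, 2 h later at RT, fluorescence was measured.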

[10] = molecular target: 5-hydroxytryptamine receptor 2A (Homo sapiens) (UniProt P28223); test: 5-hydroxytryptamine receptor 2A (HTR2A) small molecule antagonists, cell-based qHTS assay (AID 1963586); also: nearly all actives have a fitted effect of over 45% in size
Outline: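 CHO cells stably expressing human HTR2A were plated for 18 h at 37 C, then loaded with calcium dye for 1 h. Compounds were preincubated 5 min at room temperature before DOI (4 nM solution) was added. Kinetic fluorescence was read for 3 min.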

[11] = molecular target: 5-hydroxytryptamine receptor 2A (Homo sapiens) (UniProt P28223); test: 5-hydroxytryptamine receptor 2A (HTR2A) small molecule agonists, cell-based qHTS assay (AID 1963587); also: nearly all actives have a fitted effect of over 30% in size
Outline: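 CHO cells stably expressing human HTR2A, plated 18 h, loaded with calcium dye 1 h at 37 C. Agonist mode: compounds added and intracellular calcium fluorescence recorded kinetically for 2 min at 1 sec intervals.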

[12] = molecular target: Muscarinic acetylcholine receptor M1 (Homo sapiens) (UniProt P11229); test: Cholinergic receptor muscarinic 1 (CHRM1) small molecule antagonists, cell-based qHTS assay (AID 1963588); also: nearly all actives have a fitted effect of over 40% in size; also: potency is read from the fitted curve at half-maximal effect
Outline: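 Compounds were tested at 15 concentrations in three independent runs. Dye-loaded CHRM1-CHO cells were exposed 5 min at room temperature before stimulation by acetylcholine added at 50nM. Intracellular calcium was read kinetically on FDSS for 3 min.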

[13] = molecular target: Muscarinic acetylcholine receptor M1 (Homo sapiens) (UniProt P11229); test: Cholinergic receptor muscarinic 1 (CHRM1) small molecule agonists, cell-based qHTS assay (AID 1963589); also: nearly all actives have a fitted effect of over 35% in size
Outline: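 Fluorescent calcium dye reports M1 activation in stably transfected CHO cells. Compounds, 15 concentrations, added after 1 h dye loading at 37 C; kinetic reading at 1 sec intervals.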

[14] = cAMP Responsive Elements (CRE) small molecule antagonists, cell-based qHTS assay (AID 1963591; active = well fitted inhibition curve with a large enough effect in the signal ratio in the repeat runs, not every such curve was filed as active; the % refers to the signal ratio; also: potency is read from the fitted curve at half-maximal effect)
Outline: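 Stimulation used NKH477 at a final 0.25 uM for 3 h in compound-treated CRE-bla HEK293T cells, seeded 18 h beforehand. Reporter activity was measured with LiveBLAzer B/G FRET substrate after 2 h at room temperature.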

[15] = molecular target: Beta-2 adrenergic receptor (Homo sapiens) (UniProt P07550); test: Adrenergic beta2 receptor (ADRB2) small molecule antagonists, cell-based qHTS assay (AID 1963592); also: series mostly up to about 92 µM; nearly all actives have a fitted effect of over 50% in size
Outline: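 Assay format: CHO-ADRB2 cells, 18-20hr seeding at 37C/5% CO2, then compound plus 1nM isoproterenol agonist mix for 0.5hr RT. Homogeneous time-resolved fluorescence cAMP detection after 1hr, expressed as 665/615 nm ratio.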

[16] = molecular target: D(2) dopamine receptor (Homo sapiens) (UniProt P14416); test: Dopamine D2 receptor (DRD2) small molecule agonists, cell-based qHTS assay (AID 1963594); also: nearly all actives have a fitted effect of over 35% in size
Outline: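 HEK293 cells stably expressing human DRD2, pre-treated with PDE inhibitor Ro20-1724 (0.1 mM final) and compound 10 min at room temperature, then stimulated with NKH477 (200nM […]) for 30 min. cAMP read by HTRF (665/620 nm).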

[17] = molecular target: D(2) dopamine receptor (Homo sapiens) (UniProt P14416); test: Dopamine D2 receptor (DRD2) small molecule antagonists, cell-based qHTS assay (AID 1963595; active = well fitted inhibition curve with a large enough effect in the signal ratio in the repeat runs, with a control signal flat; the % refers to the signal ratio)
Outline: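 Stable D2 receptor HEK293 line, 24 h after seeding. Compound preincubated 10 min, then quinpirole (12 nM) with forskolin analogue NKH477 (200 nM), 30 min, room temperature. Detection by time-resolved FRET of cAMP.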

[18] = cAMP Responsive Elements (CRE) small molecule agonists, cell-based qHTS assay (AID 1963590)
Outline: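 Compound exposure lasted 3 h at 37 C/5% CO2 in CRE-bla HEK 293T cells grown in assay medium with 10% dialyzed FBS and 25 mM HEPES. Reporter signal came from LiveBLAzer B/G FRET substrate, 2 h, room temperature.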

[19] = molecular target: Beta-2 adrenergic receptor (Homo sapiens) (UniProt P07550); test: Adrenergic beta2 receptor (ADRB2) small molecule agonists, cell-based qHTS assay (AID 1963593);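 also: CHO cells stably overexpressing human ADRB2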
Outline: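 CHO cells stably over-expressing ADRB2 were plated overnight at 37C, then dosed with compounds plus a stimulation mix containing 100uM IBMX and 25uM Ro-20-1724 for 0.5hr at room temperature. cAMP was measured by HTRF competition, 1hr.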

[20] = p53 small molecule agonists, cell-based qHTS assay with rat liver microsomes (AID 1963578)
Outline: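 Fluorescence from a beta-lactamase reporter under a p53 response element was measured after cells had been incubated 16 h at 37 C with test compound and rat liver microsomes plus NADPH (0.5 mg/mL final each).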

Sequence of Beta-2 adrenergic receptor (Homo sapiens) (P07550 whole entry, looked up): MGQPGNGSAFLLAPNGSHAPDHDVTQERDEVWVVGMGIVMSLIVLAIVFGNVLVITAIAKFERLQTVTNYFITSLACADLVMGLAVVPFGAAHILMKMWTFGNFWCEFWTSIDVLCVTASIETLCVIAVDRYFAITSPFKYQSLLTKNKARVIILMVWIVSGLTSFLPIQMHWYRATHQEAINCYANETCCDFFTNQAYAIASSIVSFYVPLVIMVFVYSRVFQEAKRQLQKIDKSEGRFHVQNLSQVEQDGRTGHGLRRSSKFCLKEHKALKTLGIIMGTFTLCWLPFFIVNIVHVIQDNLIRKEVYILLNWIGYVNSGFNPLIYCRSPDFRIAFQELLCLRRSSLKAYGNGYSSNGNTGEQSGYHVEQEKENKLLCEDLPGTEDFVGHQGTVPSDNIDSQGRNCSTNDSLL
Sequence of Muscarinic acetylcholine receptor M1 (Homo sapiens) (P11229 whole entry, looked up): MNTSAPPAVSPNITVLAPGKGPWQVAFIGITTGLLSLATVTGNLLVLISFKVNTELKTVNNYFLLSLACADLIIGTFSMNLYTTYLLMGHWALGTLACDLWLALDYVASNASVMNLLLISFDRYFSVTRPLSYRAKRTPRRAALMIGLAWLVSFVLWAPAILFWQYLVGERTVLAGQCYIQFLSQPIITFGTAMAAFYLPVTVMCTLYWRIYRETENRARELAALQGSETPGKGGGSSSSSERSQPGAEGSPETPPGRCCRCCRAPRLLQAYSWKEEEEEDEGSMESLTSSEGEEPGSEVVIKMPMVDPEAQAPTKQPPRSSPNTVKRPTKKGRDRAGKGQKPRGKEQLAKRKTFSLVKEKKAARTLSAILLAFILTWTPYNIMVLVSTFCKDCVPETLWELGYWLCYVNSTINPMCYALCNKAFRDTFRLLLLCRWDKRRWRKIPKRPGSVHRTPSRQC
Sequence of D(2) dopamine receptor (Homo sapiens) (P14416 whole entry, looked up): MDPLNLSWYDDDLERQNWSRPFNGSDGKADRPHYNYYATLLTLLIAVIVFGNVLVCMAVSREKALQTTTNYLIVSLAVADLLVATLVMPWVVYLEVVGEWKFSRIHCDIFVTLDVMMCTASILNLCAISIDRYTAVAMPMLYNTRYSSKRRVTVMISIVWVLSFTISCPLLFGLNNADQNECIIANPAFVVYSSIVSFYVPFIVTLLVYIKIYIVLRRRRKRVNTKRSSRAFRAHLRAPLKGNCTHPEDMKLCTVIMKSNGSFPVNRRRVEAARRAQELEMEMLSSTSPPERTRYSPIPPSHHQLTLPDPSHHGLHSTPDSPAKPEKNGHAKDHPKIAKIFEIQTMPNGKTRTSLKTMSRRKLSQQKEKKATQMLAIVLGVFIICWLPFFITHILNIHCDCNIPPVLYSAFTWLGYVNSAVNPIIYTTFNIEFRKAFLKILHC
Sequence of Gonadotropin-releasing hormone receptor (Homo sapiens) (P30968 whole entry, looked up): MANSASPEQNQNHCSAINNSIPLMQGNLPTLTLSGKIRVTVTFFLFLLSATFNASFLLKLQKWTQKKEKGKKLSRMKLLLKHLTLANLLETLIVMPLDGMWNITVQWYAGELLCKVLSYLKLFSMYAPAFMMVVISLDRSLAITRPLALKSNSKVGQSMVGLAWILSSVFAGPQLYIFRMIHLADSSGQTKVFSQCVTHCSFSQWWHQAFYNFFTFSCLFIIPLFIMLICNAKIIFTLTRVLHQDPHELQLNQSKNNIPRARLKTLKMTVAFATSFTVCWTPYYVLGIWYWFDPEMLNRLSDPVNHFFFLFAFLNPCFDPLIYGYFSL
Sequence of 5-hydroxytryptamine receptor 2A (Homo sapiens) (P28223 whole entry, looked up): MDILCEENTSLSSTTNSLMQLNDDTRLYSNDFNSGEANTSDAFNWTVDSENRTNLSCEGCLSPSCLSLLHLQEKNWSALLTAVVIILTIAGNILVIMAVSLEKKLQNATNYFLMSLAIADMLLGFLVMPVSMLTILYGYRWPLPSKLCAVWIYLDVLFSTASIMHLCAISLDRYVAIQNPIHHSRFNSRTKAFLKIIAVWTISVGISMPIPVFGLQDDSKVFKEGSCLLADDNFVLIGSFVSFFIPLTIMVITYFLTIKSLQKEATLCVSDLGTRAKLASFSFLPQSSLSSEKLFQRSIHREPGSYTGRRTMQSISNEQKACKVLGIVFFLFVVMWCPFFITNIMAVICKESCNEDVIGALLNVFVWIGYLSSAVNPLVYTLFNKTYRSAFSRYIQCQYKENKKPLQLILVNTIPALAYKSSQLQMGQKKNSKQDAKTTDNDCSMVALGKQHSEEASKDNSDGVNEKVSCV
Sequence of KiSS-1 receptor (Homo sapiens) (Q969F8 whole entry, looked up): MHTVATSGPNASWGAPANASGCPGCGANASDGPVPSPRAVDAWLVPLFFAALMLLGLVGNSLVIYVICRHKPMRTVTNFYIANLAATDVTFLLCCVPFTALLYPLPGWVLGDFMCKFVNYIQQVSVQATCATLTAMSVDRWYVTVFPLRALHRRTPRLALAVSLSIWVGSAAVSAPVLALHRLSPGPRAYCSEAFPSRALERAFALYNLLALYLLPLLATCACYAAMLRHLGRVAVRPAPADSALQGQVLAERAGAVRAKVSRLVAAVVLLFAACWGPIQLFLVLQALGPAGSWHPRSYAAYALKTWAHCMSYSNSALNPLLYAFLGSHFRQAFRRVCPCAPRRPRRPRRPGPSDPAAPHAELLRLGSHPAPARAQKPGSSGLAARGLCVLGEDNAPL

Structure (SMILES): O=C(O)c1ccccc1C(=O)OCc1ccccc1
- Potency [1]: inactive
- Potency [2]: inactive
- Potency [3]: inactive
- Potency [4]: inactive
- Potency [5]: inactive
- Potency [6]: inactive
- Potency [7]: inactive
- Potency [8]: inactive
- Potency [9]: inactive
- Potency [10]: inactive
- Potency [11]: inactive
- Potency [12]: inactive
- Potency [13]: inactive
- Potency [14]: inactive
- Potency [15]: inactive
- Potency [16]: inactive
- Potency [17]: inactive

Structure (SMILES): O=C(c1ccccc1)c1cc(Cl)ccc1O
- Potency [1]: inactive
- Potency [2]: inactive
- Potency [3]: inactive
- Potency [4]: inactive
- Potency [5]: inactive
- Potency [7]: inactive
- Potency [8]: inactive
- Potency [9]: inactive
- Potency [10]: inactive
- Potency [11]: inactive
- Potency [12]: 20 µM (active)
- Potency [13]: inactive
- Potency [14]: 41.1 µM (active)
- Potency [15]: inactive
- Potency [16]: inactive
- Potency [17]: inactive

Structure (SMILES): O=C(NCC(O)CO)c1c(I)c(C(=O)NCC(O)CO)c(I)c(N(CCO)C(=O)CO)c1I (stereo not drawn)
- Potency [1]: inactive
- Potency [2]: inactive
- Potency [3]: inactive
- Potency [4]: inactive
- Potency [5]: inactive
- Potency [7]: inactive
- Potency [8]: inactive
- Potency [10]: inactive
- Potency [11]: inactive
- Potency [12]: inactive
- Potency [13]: inactive
- Potency [18]: inactive
- Potency [14]: inactive
- Potency [15]: inactive
- Potency [19]: inactive
- Potency [16]: inactive
- Potency [17]: inactive

Structure (SMILES): CCOCN(C(=O)CS(=O)(=O)O)c1c(C)cccc1CC
- Potency [1]: inactive
- Potency [2]: inactive
- Potency [3]: inactive
- Potency [4]: inactive
- Potency [5]: inactive
- Potency [6]: inactive
- Potency [7]: inactive
- Potency [8]: inactive
- Potency [9]: inactive
- Potency [18]: inactive
- Potency [14]: inactive
- Potency [15]: inactive
- Potency [19]: inactive
- Potency [16]: inactive
- Potency [17]: inactive

Structure (SMILES): [Cl][Au]([Cl])[Cl]
- Potency [1]: 3.06 µM (active)
- Potency [2]: inactive
- Potency [3]: inactive
- Potency [4]: inactive
- Potency [5]: inactive
- Potency [20]: inactive
- Potency [10]: inactive
- Potency [11]: inactive
- Potency [12]: inactive
- Potency [13]: inactive
- Potency [15]: inactive
- Potency [19]: inactive
- Potency [16]: inactive
- Potency [17]: inactive

Structure (SMILES): CCN(CCC#N)c1ccc(N=Nc2c(Cl)cc([N+](=O)[O-])cc2Cl)cc1
- Potency [1]: inactive
- Potency [2]: inactive
- Potency [3]: inactive
- Potency [4]: inactive
- Potency [5]: inactive
- Potency [6]: inactive
- Potency [7]: inactive
- Potency [8]: inactive
- Potency [9]: inactive
- Potency [10]: inactive
- Potency [11]: inactive
- Potency [12]: inactive
- Potency [13]: inactive
- Potency [18]: inactive
- Potency [14]: inactive
- Potency [16]: inactive
- Potency [17]: inactive

Structure (SMILES): COc1cccc(N)c1
- Potency [1]: inactive
- Potency [2]: inactive
- Potency [3]: inactive
- Potency [4]: inactive
- Potency [5]: inactive
- Potency [6]: inactive
- Potency [7]: inactive
- Potency [8]: inactive
- Potency [9]: inactive
- Potency [10]: inactive
- Potency [11]: inactive
- Potency [12]: inactive
- Potency [13]: inactive
- Potency [18]: inactive
- Potency [14]: inactive
- Potency [15]: inactive
- Potency [16]: inactive
- Potency [17]: inactive

Structure (SMILES): COC(=O)/C=C(\C)CCC=C(C)C
- Potency [1]: inactive
- Potency [2]: inactive
- Potency [3]: inactive
- Potency [4]: inactive
- Potency [5]: inactive
- Potency [6]: inactive
- Potency [7]: inactive
- Potency [8]: inactive
- Potency [9]: inactive
- Potency [11]: inactive
- Potency [12]: inactive
- Potency [13]: inactive
- Potency [18]: inactive
- Potency [14]: inactive
- Potency [15]: inactive
- Potency [16]: inactive
- Potency [17]: inactive

Structure (SMILES): CCc1cccc(N(C)C(N)=Nc2cccc3ccccc23)c1
- Potency [1]: inactive
- Potency [2]: inactive
- Potency [3]: inactive
- Potency [4]: inactive
- Potency [5]: inactive
- Potency [6]: inactive
- Potency [7]: inactive
- Potency [8]: inactive
- Potency [9]: inactive
- Potency [11]: inactive
- Potency [12]: inactive
- Potency [13]: inactive
- Potency [18]: inactive
- Potency [14]: inactive
- Potency [15]: inactive
- Potency [19]: inactive
- Potency [16]: inactive
- Potency [17]: inactive

Structure (SMILES): O=P(O)(O)OP(=O)(O)O
- Potency [1]: inactive
- Potency [2]: inactive
- Potency [3]: inactive
- Potency [4]: inactive
- Potency [20]: inactive
- Potency [6]: inactive
- Potency [7]: inactive
- Potency [8]: inactive
- Potency [9]: inactive
- Potency [10]: inactive
- Potency [11]: inactive
- Potency [12]: inactive
- Potency [13]: inactive
- Potency [18]: inactive
- Potency [14]: inactive
- Potency [15]: inactive
- Potency [16]: inactive
- Potency [17]: inactive

Structure (SMILES): CCOC(=O)/C=C/c1ccccc1
- Potency [1]: inactive
- Potency [2]: inactive
- Potency [3]: inactive
- Potency [4]: inactive
- Potency [20]: inactive
- Potency [6]: inactive
- Potency [7]: inactive
- Potency [8]: inactive
- Potency [9]: inactive
- Potency [10]: inactive
- Potency [11]: inactive
- Potency [12]: inactive
- Potency [13]: inactive
- Potency [18]: inactive
- Potency [14]: inactive
- Potency [15]: inactive
- Potency [19]: inactive
- Potency [16]: inactive
- Potency [17]: inactive

Structure (SMILES): CCCCCCCCCCC[C@@H](C[C@@H]1OC(=O)[C@H]1CCCCCC)OC(=O)[C@H](CC(C)C)NC=O
- Potency [1]: inactive
- Potency [2]: inactive
- Potency [3]: inactive
- Potency [4]: inactive
- Potency [20]: inactive
- Potency [6]: inactive
- Potency [7]: inactive
- Potency [8]: inactive
- Potency [9]: inactive
- Potency [10]: inactive
- Potency [11]: inactive
- Potency [12]: inactive
- Potency [13]: inactive
- Potency [18]: inactive
- Potency [15]: inactive
- Potency [16]: inactive
- Potency [17]: inactive
